Experimental data: ChEMBL document CHEMBL1157539, “Thousands of chemical starting points for antimalarial lead identification” (Nature, 2010)

Tests used:
Assay type in all cases: functional
[1] = tested on: Plasmodium falciparum; assay: GSK_TCMDC: Inhibition of Plasmodium falciparum 3D7 in whole red blood cells, using parasite LDH activity as an index of growth. Test compounds present at 2uM
[2] = tested on: Plasmodium falciparum; assay: GSK_TCMDC: Inhibition of Plasmodium falciparum Dd2 in whole red blood cells, using parasite LDH activity as an index of growth. Test compounds present at 2uM
[3] = tested on: HepG2; assay: GSK_TCMDC: Percent inhibition of human HepG2 cell line. Test compounds present at 10uM.

| Compound | Inhibition [1] | Inhibition [2] | Inhibition [3] |
| --- | --- | --- | --- |
| CN(C)Cc1ccc(-c2cc3ncnc(Nc4ccc(OCc5cccc(F)c5)c(Cl)c4)c3s2)[nH]1 | 99% | 87% | 53% |
| COc1cc(OC)c2c(c1Cl)O[C@]1(C2=O)C(=O)C(Cc2ccccc2)(Cc2ccccc2)C(=O)C[C@H]1C | 90% | 45% | 0% |
| O=C(Cc1c[nH]cn1)Nc1cccc(-c2ccc(-c3nc4ccccc4[nH]3)cc2)c1 | 99% | 72% | 7% |
| CCc1c(C)nc(-n2nc(C)cc2NC(=O)CCc2ccccc2)[nH]c1=O | 97% | 97% | 48% |
| Cc1cc(N(C)C2CCN(CC3CCCCC3)C2)nc(Nc2ccc(Br)cc2)n1 (stereo not given) | 98% | 38% | 14% |
| O=C(Nc1ccc(-c2cccc(-c3nc4cc(F)ccc4[nH]3)c2)cc1)Nc1ccc(F)c(F)c1F | 100% | 98% | 70% |
| Cl.c1cc2c3c(cccc3c1)NC(CCCCCCCCC1=Nc3cccc4cccc(c34)N1)=N2 | 93% | 6% | 14% |
| O=C(N[C@@H](Cc1ccccc1)C(=O)NCc1cccc(C(F)(F)F)c1)c1ccc(O)c(-c2ccc(Cl)c(Cl)c2)c1 | 96% | 97% | 0% |
| O=C(c1cc(C(=O)Nc2ccccc2)c(=O)n(-c2ccccc2)c1)c1cc(Cl)ccc1O | 100% | 95% | 9% |
| COc1ccc(Cl)cc1S(=O)(=O)Nc1cccc(CCN2CCC(N3CCCCC3)CC2)c1 | 100% | 9% | 33% |
| CCc1cn(C)c2c(N3CCCC3=O)cc(C(=O)N[C@@H](Cc3ccccc3)[C@H](O)CNC(C)(C)CCCC(C)C)cc12 | 97% | 98% | 15% |
| Cc1ccc(C2=NNC3(S2)C(=O)N(C)c2ccccc23)cc1 (stereo not given) | 82% | 12% | 36% |
| COC(=O)[C@@H](NC(=O)[C@@H](Nc1ccc(C#N)c2ccccc12)C(C)(C)C)c1ccc(O)cc1 | 100% | 74% | 0% |
| Cc1cccc2nc(-c3cccc(-c4cccc(NC(=O)c5cncn5C)c4)c3)[nH]c12 | 100% | 91% | 0% |
| N=C(N)NN=CC(=O)Nc1ccc(Br)cc1.O=S(=O)(O)O | 100% | 1% | 5% |
| O=C(Nc1cccc(CN2CCN(Cc3cccc(O)c3)CC2)c1)c1ccc(Cl)c(Cl)c1.O=C(O)C(F)(F)F | 100% | 35% | 28% |
| COc1ccc(NC(=O)c2c(NC(=O)c3cccs3)sc3c2CCCC3)cc1 | 97% | 4% | 4% |
| COc1ccc(-c2ccc(NC(=O)c3cccc(C#N)c3)cc2)cc1CN1CCCN(C)CC1.O=C(O)C(F)(F)F | 100% | 70% | 26% |
| CC1(C)N=C(NC(=O)Nc2ccc([N+](=O)[O-])cc2)N=C(N)N1OCc1cccc2ccccc12 | 97% | 21% | 35% |
| O=C(Nc1cccc(-c2cccc(-c3nc4cc(F)ccc4[nH]3)c2)c1)c1csnn1 | 95% | 29% | 23% |

| Compound | Inhibition [1] | Inhibition [2] | Inhibition [3] |
| --- | --- | --- | --- |
| COc1ccnc(NCCCNCc2cn(S(=O)(=O)c3ccccc3)c3ccccc23)c1 | 99% | 18% | 57% |
| CN(C)S(=O)(=O)c1ccc(N2CCN(CCC3(c4cccc(F)c4)CCN(C(=O)C(C)(C)C)CC3)CC2)c2nonc12 | 91% | 85% | 8% |
| CCn1c(SCC(=O)Nc2cc(C(F)(F)F)ccc2Cl)nc2ccccc2c1=O | 93% | 95% | 8% |
| CCC(=O)Oc1ccc(NC(=O)c2cccc(OC)c2)cc1 | 98% | 3% | 17% |
| Oc1ccc(Nc2nc(NCc3ccccc3)c3ccccc3n2)cc1 | 100% | 100% | 33% |
| CCn1nc(C(=O)NC2CCOc3ccccc32)c2ccccc2c1=O (stereo not given) | 86% | 59% | 13% |
| N#Cc1ccc(N2CCN(Cc3ccc(-c4ccc(-c5nc6cc(C(F)(F)F)ccc6[nH]5)s4)cc3)CC2)nc1.O=C(O)C(F)(F)F | 100% | 73% | 13% |
| Cc1ccoc1C(=O)Nc1cccc(-c2cccc(-c3nc4cccc(C)c4[nH]3)c2)c1 | 100% | 79% | 17% |
| COc1ccc(NC(=O)[C@H](Cc2ccccc2)Nc2cc(C)nc(NCCN3CCCC3)n2)cc1.O=C(O)C(F)(F)F | 97% | 3% | 15% |
| Br.CCCCCCCCc1c(C)nc(C)c(Br)c1O | 96% | 92% | 0% |
| COC(=O)/C=C/c1ccc(CCC(C)NCC(O)c2cccc(Cl)c2)cc1 (stereo not given) | 94% | 77% | 5% |
| COC(=O)c1cccc(CNCc2ccc(-c3ccc(-c4nc5cc(F)ccc5[nH]4)cc3)cc2)c1.O=C(O)C(F)(F)F | 100% | 95% | 8% |
| Cc1nc(-c2cccc(Nc3nccc(NCC(O)c4cccc(F)c4)n3)c2)cs1 (stereo not given) | 98% | 59% | 39% |
| Cc1ccc2c(NC(=O)Nc3ccc(N(C)C)cc3)cc(C)nc2c1 | 98% | 20% | 0% |
| CC(C(=O)NC1CCN(c2ccnc(Nc3ccc(F)cc3)n2)C1)c1ccc(Cl)cc1 (stereo not given) | 95% | 90% | 17% |
| CN1CCCC(CN2CCN(Cc3cccc(-c4csc(-c5nc6ccccc6[nH]5)c4)c3)CC2)C1.O=C(O)C(F)(F)F (stereo not given) | 100% | 100% | 65% |
| COc1ccc2c(C)cc(NCCCN(C)C)nc2c1.O=C(O)C(=O)O | 95% | 19% | 10% |
| CNC(=O)c1cnc(Nc2ccc(OCC(O)CN(C)C)cc2)nc1Nc1cccc([N+](=O)[O-])c1.O=C(O)C(F)(F)F (stereo not given) | 100% | 94% | 52% |
| CC(C)Cc1c(O)nc(SCCN2CCOCC2)[nH]c1=O.Cl | 88% | 0% | 19% |
| O=C(O)C(F)(F)F.Oc1ccc(CCNc2nc(NCCOc3ccccc3-c3ccccc3)nc(N3CCNCC3)n2)cc1 | 93% | 17% | 22% |

| Compound | Inhibition [1] | Inhibition [2] | Inhibition [3] |
| --- | --- | --- | --- |
| O=C(C=Cc1ccc(Cl)c(Cl)c1)NCCCCCN1CCCC(CCCNC(=O)c2cccs2)C1 (stereo not given) | 89% | 0% | 24% |
| COc1c(OC)c(OC)c2ccccc2c1CCNCCCCNCCc1c(OC)c(OC)c(OC)c2ccccc12.CS(=O)(=O)O | 99% | 72% | 100% |
| Cc1c(CC(=O)N(C)C2CCN(CCCCCNC(=O)/C=C/c3ccc(Cl)c(Cl)c3)CC2)sc2ccc(Cl)cc12 | 95% | 9% | 93% |
| CC(C)N1CCC(NC(=O)N2CCCN(c3ncnc4cc(-c5ccccc5)sc34)CC2)CC1.O=C(O)C(F)(F)F | 87% | 11% | 31% |
| Cc1ccc(NC(=O)NC2CCN(c3ccnc4ccccc34)CC2)cc1.O=C(O)C(F)(F)F | 97% | 52% | 21% |
| COc1ccc2nccc([C@@H](O)CN3CCC(NCc4nc5c(F)cccc5[nH]4)CC3)c2c1.O=C(O)C(=O)O | 100% | 6% | 0% |
| CCN(CCCNc1nc(=S)[nH]c2cc(OC)c(OC)cc12)c1ccccc1 | 100% | 23% | 14% |
| CN(C)CCNCc1ncsc1-c1ccc2c(Nc3ccc(F)cc3Cl)ccnc2c1 | 100% | 95% | 0% |
| CC(C)(C)c1ccc(NC(=O)c2ccc(CN3CCCN(CC4CCCCC4)CC3)cc2)cc1.O=C(O)C(F)(F)F | 99% | 64% | 54% |
| CCOc1cc(CC)ccc1C1CCN(CCN2CCC(NC(=O)c3ccc(-c4ccc(C(C)=O)cc4)cc3)CC2)CC1 | 100% | 8% | 25% |
| CCOC(=O)C1=C(C)NC2=C(C(=O)CC(C)(C)C2)C1c1ccc(Br)cc1 (stereo not given) | 90% | 66% | 0% |
| CCCN(CCC)C(=O)c1cc(C(=O)N[C@@H](Cc2ccccc2)[C@H](O)CNCc2cccc(OC)c2)cc(N2CCCCS2(=O)=O)c1 | 97% | 99% | 0% |
| CN1CCN(CC(=O)Nc2cccc(-c3cccc(-c4nc5cc(F)ccc5[nH]4)c3)c2)CC1 | 100% | 98% | 16% |
| O=C(Nc1cccc(-c2ccc(-c3nc4cc(F)ccc4[nH]3)s2)c1)c1ccncc1 | 96% | 29% | 74% |
| CCN(CC)/C(=N/C(=N)Nc1ccc(Cl)c(Cl)c1)NCCCCCCN/C(=N\C(=N)Nc1ccc(Cl)c(Cl)c1)N(CC)CC | 94% | 90% | 1% |
| CN(c1ccc2c(c1)nc(NCc1ccc(F)cc1)n2C)c1ccnc(Nc2ccc(CS(C)(=O)=O)cc2)n1.Cl | 97% | 79% | 48% |
| Cc1[nH]c(C)c(-c2ccc(-c3ccc(Cl)cc3)cc2)c(=O)c1Cl | 96% | 96% | 0% |
| Cn1cnnc1Sc1ccc(CN2CCOc3ccc(C4=CCCCC4)cc3C2)o1 | 98% | 97% | 1% |
| CN(C)c1ccc(CN2CCC(CNC(=O)c3cc(-c4ccccc4Cl)cs3)C2)cc1.O=C(O)C(F)(F)F (stereo not given) | 91% | 5% | 29% |
| CC(C)CNCc1ccc(-c2ccc(CNC3CCN(Cc4ccccc4)CC3)cc2)cc1.O=C(O)C(F)(F)F | 100% | 96% | 16% |
